Legend:
Details in all cases: concentration: 1 μM,replicates: in singlicate; n = 1
[1] = system: T1, PCTK2
T1 construct: gene CDK17

[2] = system: T2, PCTK3
T2 construct: gene CDK18

[3] = system: PDGFRA
[4] = system: PDGFRB
[5] = system: PDPK1
[6] = system: PFTAIRE2
[7] = system: T3, PFTK1
T3 construct: gene CDK14

[8] = system: PHKG1
[9] = system: PHKG2
[10] = system: PIK3C2B
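Also: KINOMEscan kinase panel screen.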

| Structure (SMILES) | %Inh [1] | %Inh [2] | %Inh [3] | %Inh [4] | %Inh [5] | %Inh [6] | %Inh [7] | %Inh [8] | %Inh [9] | %Inh [10] |
| --- | --- | --- | --- | --- | --- | --- | --- | --- | --- | --- |
| CC(=O)c1c(-c2ccncc2)[nH]c(-c2ccncc2)c1C [GW493036] | 0% | 54% | 0% | 7% | 0% | 0% | 26% | 0% | 0% | 0% |
| Cc1ccc(Nc2ccnc(Nc3ccc4c(c3)CS(=O)(=O)C4)n2)cc1O.Cl [GW579362] | 35% | 16% | 92.8% | 100% | 38% | 15% | 27% | 0% | 1% | 4% |
| O=C(Nc1cccc(C(F)(F)F)c1)c1cccc(Oc2ccc3nccn3n2)c1 | 0% | 0% | 98.5% | 99.9% | 13% | 0% | 0% | 33% | 0% | 99.3% |
| Cl.Nc1n[nH]c2cc(-c3ccccn3)ccc12 [GSK2189892] | 13% | 0% | 0% | 16% | 0% | 5% | 6% | 0% | 0% | 0% |
| CSc1nccc(-c2c(-c3ccc(F)cc3)ncn2CCCN2CCOCC2)n1.Cl [SB-217146] | 0% | 0% | 0% | 12% | 10% | 0% | 0% | 11% | 0% | 0% |
| CCn1c(-c2nonc2N)nc2cncc(CNC3CCNCC3)c21.Cl [SB-747651] | 0% | 0% | 0% | 4% | 18% | 14% | 1% | 25% | 0% | 0% |
| C[C@@H]1CNc2c(sc3ccc4nc(-c5ccc(O)cc5)ccc4c23)C(=O)N1 | 0% | 4% | 42% | 56% | 0% | 18% | 8% | 31% | 0% | 16% |
| NC(=O)c1ccc(-c2cc3ncnc(SCC(=O)O)c3s2)cc1 | 0% | 2% | 71% | 80% | 0% | 0% | 7% | 0% | 1% | 0% |

— paper PMC5540273 (PLoS ONE, 2017)
